Common to all, as to test: DAPPL (digital affinity profiling via proximity ligation, sequencing); 10 mM Tris-HCl pH 7.5, 50 mM NaCl, 1 mM DTT, 4% glycerol, room temperature, 30 min; GST-TFs on glutathione beads, 16-mer random dsDNA library, 0.1% formaldehyde crosslink after washing; high values mean tight binding
Settings in all cases: protein: recombinant; tags: N-terminal GST; dsDNA, one strand shown

One experiment has as its target T1, FLI1 (Homo sapiens, UniProt Q01543 1-452).
T1 sequence: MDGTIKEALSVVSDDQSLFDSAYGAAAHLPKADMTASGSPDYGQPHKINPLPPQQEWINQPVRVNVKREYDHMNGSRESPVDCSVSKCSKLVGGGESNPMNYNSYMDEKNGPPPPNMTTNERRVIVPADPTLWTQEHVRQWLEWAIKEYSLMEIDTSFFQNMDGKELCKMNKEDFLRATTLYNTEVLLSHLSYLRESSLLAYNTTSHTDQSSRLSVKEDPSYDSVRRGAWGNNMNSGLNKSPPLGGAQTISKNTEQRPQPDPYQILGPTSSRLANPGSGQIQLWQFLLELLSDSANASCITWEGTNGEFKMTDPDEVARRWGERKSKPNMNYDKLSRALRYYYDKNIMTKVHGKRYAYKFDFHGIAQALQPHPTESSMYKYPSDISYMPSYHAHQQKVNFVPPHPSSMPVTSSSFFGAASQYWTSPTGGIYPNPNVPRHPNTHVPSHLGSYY
Put shortly:
(§1)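 Sequencing on an Illumina NextSeq500 followed washing, crosslinking with 0.1% formaldehyde, proximity ligation (BsaI/T4 ligase, 1 h, 37 °C) and PCR amplification of pools that had been incubated for 30 min at room temperature with 200 nmole of a random double-stranded 16-mer DNA library in Tris/NaCl/DTT/glycerol buffer. Each pool held DNA-barcoded human transcription factors, expressed in yeast as GST fusions and captured on glutathione beads, plus a tag-only sample. Binding signal is a hexamer's read frequency for a factor divided by its frequency in the tag-only sample.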

Another experiment addresses T2, ELK1 (Homo sapiens, UniProt P19419 1-428).
T2 sequence: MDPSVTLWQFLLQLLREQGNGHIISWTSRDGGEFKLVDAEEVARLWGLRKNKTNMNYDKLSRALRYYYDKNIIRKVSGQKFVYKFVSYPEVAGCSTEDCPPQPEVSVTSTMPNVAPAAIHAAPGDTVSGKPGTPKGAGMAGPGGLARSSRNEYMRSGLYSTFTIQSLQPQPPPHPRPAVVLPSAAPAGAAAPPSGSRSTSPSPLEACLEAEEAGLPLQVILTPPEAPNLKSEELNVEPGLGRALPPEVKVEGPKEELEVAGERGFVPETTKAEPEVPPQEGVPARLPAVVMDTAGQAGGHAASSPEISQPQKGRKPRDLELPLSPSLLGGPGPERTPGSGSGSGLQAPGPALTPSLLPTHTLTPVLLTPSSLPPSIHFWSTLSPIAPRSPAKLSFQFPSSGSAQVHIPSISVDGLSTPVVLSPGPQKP
Put shortly:
as §1

In a further experiment the target is T3, GABPA (Homo sapiens, UniProt Q06546 1-454).
T3 sequence: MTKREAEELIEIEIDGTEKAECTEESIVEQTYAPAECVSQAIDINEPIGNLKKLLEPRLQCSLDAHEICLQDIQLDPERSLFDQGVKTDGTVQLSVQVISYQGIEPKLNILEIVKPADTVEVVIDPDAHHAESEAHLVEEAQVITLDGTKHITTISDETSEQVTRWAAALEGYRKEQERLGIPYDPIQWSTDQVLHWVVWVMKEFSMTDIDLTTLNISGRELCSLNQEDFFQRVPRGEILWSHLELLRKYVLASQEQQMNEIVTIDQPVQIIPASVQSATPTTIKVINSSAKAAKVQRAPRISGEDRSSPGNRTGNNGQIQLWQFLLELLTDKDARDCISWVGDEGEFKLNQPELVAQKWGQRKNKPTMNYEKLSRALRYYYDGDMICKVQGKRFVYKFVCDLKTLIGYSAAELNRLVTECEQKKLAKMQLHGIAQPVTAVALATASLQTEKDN
Put shortly:
as §1

Another experiment deals with T4, ERG (Homo sapiens, UniProt P11308 1-479).
T4 sequence: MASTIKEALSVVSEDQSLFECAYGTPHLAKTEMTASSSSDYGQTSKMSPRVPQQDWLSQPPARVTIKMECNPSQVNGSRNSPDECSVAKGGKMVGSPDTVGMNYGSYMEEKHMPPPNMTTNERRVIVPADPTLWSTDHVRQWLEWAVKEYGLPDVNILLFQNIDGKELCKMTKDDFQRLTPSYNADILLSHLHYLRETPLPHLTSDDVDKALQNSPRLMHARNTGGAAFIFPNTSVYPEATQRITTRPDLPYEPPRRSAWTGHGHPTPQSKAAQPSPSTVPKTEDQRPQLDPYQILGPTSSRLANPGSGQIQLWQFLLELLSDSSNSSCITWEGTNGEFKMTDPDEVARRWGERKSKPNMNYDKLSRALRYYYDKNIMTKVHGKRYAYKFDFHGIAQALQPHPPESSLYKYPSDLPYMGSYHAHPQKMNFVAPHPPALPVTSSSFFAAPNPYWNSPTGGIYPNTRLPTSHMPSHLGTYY
The gist of the method:
as §1

For a further experiment, the target named is ELF1 (Homo sapiens, UniProt P32519 1-619). The gist of the method:
as §1

The next experiment addresses T5, EHF (Homo sapiens, UniProt Q9NZC4 1-300).
T5 sequence: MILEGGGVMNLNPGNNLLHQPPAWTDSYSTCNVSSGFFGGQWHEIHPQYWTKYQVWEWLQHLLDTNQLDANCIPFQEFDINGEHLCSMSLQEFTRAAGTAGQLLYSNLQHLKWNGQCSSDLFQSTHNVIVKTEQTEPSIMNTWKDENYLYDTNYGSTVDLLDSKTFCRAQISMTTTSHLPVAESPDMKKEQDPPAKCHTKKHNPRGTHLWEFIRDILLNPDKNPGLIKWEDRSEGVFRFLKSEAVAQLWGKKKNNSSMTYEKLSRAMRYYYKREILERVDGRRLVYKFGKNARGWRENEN
The gist of the method:
as §1

For a further experiment, the target named is SPI1 (Homo sapiens, UniProt P17947 1-270). The gist of the method: as §1
A further experiment deals with SPIB (Homo sapiens, UniProt Q01892 1-262). The gist of the method:
as §1

In another experiment the target is T6, ELK3 (Homo sapiens, UniProt P41970 1-407).
T6 sequence: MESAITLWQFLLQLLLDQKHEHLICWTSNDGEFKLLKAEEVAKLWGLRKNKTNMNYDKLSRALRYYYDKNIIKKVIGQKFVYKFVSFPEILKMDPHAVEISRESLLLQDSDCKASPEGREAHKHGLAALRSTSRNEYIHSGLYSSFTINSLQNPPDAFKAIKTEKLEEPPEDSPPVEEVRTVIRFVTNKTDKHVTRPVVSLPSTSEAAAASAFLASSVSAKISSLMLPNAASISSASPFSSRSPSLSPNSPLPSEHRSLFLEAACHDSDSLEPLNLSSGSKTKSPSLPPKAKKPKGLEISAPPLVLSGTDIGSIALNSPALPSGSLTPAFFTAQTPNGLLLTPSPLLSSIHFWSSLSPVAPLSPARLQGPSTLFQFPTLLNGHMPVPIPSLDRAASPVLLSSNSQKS
Put shortly:
as §1

For a further experiment, the target named is T7, FEV (Homo sapiens, UniProt Q99581 1-238).
T7 sequence: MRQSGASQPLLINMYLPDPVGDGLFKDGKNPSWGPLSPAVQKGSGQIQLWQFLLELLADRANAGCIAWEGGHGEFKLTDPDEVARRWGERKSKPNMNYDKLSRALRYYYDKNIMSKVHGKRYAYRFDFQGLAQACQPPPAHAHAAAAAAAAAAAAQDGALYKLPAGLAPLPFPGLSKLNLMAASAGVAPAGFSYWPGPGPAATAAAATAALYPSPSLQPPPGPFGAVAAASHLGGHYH
The gist of the method:
as §1

The next experiment addresses ETV5 (Homo sapiens, UniProt P41161 1-510). The gist of the method: as §1
In a further experiment the target is T8, SPIC (Homo sapiens, UniProt Q8N5J4 1-248).
T8 sequence: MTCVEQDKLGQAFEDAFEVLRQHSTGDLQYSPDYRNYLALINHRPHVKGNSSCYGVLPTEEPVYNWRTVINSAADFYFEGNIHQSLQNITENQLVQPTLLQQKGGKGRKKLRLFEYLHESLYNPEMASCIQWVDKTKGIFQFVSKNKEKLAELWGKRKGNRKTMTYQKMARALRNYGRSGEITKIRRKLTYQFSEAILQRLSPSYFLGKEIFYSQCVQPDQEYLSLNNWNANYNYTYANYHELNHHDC
The gist of the method:
as §1

Another experiment has as its target ELF4 (Homo sapiens, UniProt Q99607 1-663). Put shortly:
as §1

The next experiment has as its target T9, ELK4 (Homo sapiens, UniProt P28324-2 1-405).
T9 sequence: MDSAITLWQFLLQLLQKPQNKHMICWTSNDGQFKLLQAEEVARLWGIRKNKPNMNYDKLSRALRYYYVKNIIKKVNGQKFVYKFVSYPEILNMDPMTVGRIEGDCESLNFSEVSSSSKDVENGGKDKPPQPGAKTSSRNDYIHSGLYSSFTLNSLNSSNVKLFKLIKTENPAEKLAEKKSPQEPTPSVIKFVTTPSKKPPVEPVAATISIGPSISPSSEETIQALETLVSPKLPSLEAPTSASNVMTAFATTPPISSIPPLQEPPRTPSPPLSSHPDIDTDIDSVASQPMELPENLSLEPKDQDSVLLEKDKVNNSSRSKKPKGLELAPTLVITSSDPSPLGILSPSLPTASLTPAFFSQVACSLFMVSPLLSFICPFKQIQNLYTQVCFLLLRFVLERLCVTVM
The gist of the method: as §1

A further experiment addresses T10, ETV2 (Homo sapiens, UniProt O00321 1-342).
T10 sequence: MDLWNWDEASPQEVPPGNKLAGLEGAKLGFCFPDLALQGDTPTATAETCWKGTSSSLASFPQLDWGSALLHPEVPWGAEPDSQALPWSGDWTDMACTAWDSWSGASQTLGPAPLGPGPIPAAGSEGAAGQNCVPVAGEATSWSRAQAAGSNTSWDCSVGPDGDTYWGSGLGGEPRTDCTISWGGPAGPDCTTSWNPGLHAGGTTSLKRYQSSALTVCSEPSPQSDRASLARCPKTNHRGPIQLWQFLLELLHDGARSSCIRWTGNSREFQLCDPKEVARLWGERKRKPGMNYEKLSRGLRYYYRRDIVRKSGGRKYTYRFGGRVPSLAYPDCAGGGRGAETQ
Put shortly: as §1

A further experiment has as its target T11, ELF3 (Homo sapiens, UniProt P78545 1-371).
T11 sequence: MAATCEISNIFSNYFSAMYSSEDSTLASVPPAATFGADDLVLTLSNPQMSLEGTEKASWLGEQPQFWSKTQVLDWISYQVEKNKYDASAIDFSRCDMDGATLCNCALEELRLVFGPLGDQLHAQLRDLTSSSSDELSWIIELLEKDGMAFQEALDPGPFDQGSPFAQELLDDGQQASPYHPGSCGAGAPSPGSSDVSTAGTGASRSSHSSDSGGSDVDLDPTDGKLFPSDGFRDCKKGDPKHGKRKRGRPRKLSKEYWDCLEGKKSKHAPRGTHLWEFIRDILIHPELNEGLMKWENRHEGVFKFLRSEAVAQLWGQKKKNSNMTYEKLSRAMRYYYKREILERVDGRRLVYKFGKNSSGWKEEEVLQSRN
Put shortly: as §1

Another experiment addresses ETV1 (Homo sapiens, UniProt P50549 1-477). The gist of the method: as §1

Chain of ETV5 (P41161 whole entry): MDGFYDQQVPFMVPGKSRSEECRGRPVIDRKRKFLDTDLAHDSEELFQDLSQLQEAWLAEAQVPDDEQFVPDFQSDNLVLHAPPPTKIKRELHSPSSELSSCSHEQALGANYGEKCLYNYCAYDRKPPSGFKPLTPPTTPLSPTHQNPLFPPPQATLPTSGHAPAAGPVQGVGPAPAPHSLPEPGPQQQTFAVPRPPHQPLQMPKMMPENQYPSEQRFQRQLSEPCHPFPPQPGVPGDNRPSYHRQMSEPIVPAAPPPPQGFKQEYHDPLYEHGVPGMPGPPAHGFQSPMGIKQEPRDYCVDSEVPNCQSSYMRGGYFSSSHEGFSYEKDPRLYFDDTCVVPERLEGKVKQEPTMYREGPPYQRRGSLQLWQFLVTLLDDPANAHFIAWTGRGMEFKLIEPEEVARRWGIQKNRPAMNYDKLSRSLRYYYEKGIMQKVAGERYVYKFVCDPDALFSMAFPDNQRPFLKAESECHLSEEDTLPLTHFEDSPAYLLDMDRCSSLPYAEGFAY
Chain of SPIB (Q01892 whole entry): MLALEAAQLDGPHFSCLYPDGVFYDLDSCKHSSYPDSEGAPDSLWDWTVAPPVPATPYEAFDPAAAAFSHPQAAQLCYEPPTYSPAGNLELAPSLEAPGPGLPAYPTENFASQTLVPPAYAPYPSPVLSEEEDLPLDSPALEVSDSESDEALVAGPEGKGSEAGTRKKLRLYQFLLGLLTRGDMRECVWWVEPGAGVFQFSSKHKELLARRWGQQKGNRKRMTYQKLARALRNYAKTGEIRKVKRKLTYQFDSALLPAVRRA
Chain of ELF1 (P32519 whole entry): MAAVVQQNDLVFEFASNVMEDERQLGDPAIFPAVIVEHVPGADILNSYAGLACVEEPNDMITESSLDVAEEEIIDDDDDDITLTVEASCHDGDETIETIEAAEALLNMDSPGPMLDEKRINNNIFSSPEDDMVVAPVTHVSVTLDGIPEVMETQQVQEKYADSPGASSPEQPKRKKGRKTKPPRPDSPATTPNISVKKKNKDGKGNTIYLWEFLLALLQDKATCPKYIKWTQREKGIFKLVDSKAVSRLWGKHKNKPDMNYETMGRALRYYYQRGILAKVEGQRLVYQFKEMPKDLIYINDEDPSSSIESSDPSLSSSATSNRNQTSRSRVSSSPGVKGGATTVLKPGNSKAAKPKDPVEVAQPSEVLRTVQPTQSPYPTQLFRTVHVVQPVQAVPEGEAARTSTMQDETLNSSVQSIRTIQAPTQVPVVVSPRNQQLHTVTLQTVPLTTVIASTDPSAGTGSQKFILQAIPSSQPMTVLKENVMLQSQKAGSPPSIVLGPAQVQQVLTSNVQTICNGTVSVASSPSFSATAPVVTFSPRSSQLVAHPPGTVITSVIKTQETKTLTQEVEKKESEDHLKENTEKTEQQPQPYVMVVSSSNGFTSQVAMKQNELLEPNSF
Chain of ELF4 (Q99607 whole entry): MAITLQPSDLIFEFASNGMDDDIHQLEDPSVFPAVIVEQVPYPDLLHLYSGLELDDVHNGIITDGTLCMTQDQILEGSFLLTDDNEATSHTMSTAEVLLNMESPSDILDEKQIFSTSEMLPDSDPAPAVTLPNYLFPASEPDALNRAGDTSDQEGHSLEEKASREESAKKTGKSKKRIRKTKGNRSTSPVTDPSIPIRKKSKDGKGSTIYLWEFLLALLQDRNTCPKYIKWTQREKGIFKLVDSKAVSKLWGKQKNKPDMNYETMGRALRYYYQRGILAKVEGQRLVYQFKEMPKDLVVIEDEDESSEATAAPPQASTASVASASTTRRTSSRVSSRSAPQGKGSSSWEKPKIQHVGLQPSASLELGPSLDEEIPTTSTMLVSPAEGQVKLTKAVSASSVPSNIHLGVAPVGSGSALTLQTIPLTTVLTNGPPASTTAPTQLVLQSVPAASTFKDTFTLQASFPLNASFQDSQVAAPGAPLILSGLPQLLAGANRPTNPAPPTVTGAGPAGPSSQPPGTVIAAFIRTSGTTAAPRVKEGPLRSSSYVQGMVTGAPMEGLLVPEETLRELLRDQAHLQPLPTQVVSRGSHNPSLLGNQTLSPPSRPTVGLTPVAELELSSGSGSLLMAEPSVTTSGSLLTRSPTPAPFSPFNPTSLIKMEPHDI
Chain of ETV1 (P50549 whole entry): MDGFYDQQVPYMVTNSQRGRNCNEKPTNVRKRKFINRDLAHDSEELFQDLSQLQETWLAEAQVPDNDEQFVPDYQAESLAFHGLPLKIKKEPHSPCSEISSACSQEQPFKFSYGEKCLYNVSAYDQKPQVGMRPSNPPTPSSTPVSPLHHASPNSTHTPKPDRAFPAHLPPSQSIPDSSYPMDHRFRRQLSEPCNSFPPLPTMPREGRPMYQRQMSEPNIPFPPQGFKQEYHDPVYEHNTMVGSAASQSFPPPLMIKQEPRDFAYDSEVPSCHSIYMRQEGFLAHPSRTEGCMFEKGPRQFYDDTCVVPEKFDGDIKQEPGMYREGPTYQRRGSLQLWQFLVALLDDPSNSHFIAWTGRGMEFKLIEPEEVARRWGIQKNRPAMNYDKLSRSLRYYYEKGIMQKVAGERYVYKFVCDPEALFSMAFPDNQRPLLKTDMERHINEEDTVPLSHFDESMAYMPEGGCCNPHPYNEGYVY

In the case of TGTCCA, the binding signal with FLI1 is 1.18 fold enrichment (6-mer frequency, TF over GST control); with ELK1 it was 1.18 fold enrichment (6-mer frequency, TF over GST control); in the experiment with GABPA it was 1.1 fold enrichment (6-mer frequency, TF over GST control); with ERG, 1.19 fold enrichment (6-mer frequency, TF over GST control); with ELF1, 1.19 fold enrichment (6-mer frequency, TF over GST control); in the experiment with EHF, 1.16 fold enrichment (6-mer frequency, TF over GST control). In addition, the binding signal with SPI1 was 1.08 fold enrichment (6-mer frequency, TF over GST control); with SPIB, 1.13 fold enrichment (6-mer frequency, TF over GST control); in the experiment with ELK3 it was 1.14 fold enrichment (6-mer frequency, TF over GST control); with FEV, 1.11 fold enrichment (6-mer frequency, TF over GST control); with ETV5 it was 1.15 fold enrichment (6-mer frequency, TF over GST control); with SPIC it was 1.17 fold enrichment (6-mer frequency, TF over GST control). Further, the binding signal with ELF4 was 1.16 fold enrichment (6-mer frequency, TF over GST control); in the experiment with ELK4, 1.11 fold enrichment (6-mer frequency, TF over GST control); with ETV2, 1.3 fold enrichment (6-mer frequency, TF over GST control); with ELF3, 1.06 fold enrichment (6-mer frequency, TF over GST control); in the experiment with ETV1, 1.04 fold enrichment (6-mer frequency, TF over GST control).
On to GCGACC, for which the binding signal with FLI1 is 1.09 fold enrichment (6-mer frequency, TF over GST control); with ELK1 it was 1.11 fold enrichment (6-mer frequency, TF over GST control); in the experiment with GABPA, 1.09 fold enrichment (6-mer frequency, TF over GST control); with ERG, 1.17 fold enrichment (6-mer frequency, TF over GST control); in the experiment with ELF1 it was 1.15 fold enrichment (6-mer frequency, TF over GST control); in the experiment with EHF, 1.2 fold enrichment (6-mer frequency, TF over GST control). Moreover, the binding signal in the experiment with SPI1 is 1.07 fold enrichment (6-mer frequency, TF over GST control); with SPIB it was 1.08 fold enrichment (6-mer frequency, TF over GST control); with ELK3, 1.02 fold enrichment (6-mer frequency, TF over GST control); with FEV it was 1.19 fold enrichment (6-mer frequency, TF over GST control); in the experiment with ETV5, 1.09 fold enrichment (6-mer frequency, TF over GST control); with SPIC it was 1.2 fold enrichment (6-mer frequency, TF over GST control). Moreover, the binding signal with ELF4 was 1.25 fold enrichment (6-mer frequency, TF over GST control); with ELK4 it was 1.03 fold enrichment (6-mer frequency, TF over GST control); in the experiment with ETV2, 1.26 fold enrichment (6-mer frequency, TF over GST control); with ELF3 it was 1.08 fold enrichment (6-mer frequency, TF over GST control); in the experiment with ETV1, 1.06 fold enrichment (6-mer frequency, TF over GST control).

These data come from PMC7862700, “An all-to-all approach to the identification of sequence-specific readers for epigenetic DNA modifications on cytosine”.
